G9a inh: G9a (human) methyltransferase inhibition; Potency, µM (doses to about 102 µM), without a hit: at the highest dose activity, negative = inhibition, actives largely listed as inhibitors; AID 504332; G9a H3K9 monomethylation, AlphaScreen, 2 h; Q96KQ7; hit rate 8.8% among 350,000; note: % is set by controls: 0 for no effect and ±100 for the full control effect; nearly all actives have a fitted effect of over 75% in size
Target sequence (Q96KQ7 913-1193 limits assumed): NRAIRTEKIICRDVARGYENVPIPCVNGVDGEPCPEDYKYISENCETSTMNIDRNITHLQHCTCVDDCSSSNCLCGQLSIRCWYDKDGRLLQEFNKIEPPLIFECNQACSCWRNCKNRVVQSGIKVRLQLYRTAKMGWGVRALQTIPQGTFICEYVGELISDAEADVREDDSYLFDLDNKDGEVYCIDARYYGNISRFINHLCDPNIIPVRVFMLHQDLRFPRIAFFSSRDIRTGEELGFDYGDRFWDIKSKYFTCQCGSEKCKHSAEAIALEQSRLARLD
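Chemiluminescent proximity detection of H3K9 monomethylation, read after 10 min bead incubation in the dark. Reaction: 20 nM G9a, 500 nM biotin-H3K9 peptide, 20 uM SAM cofactor, 2 h, room temperature, following 15 min enzyme-compound preincubation.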
JMJD2A Tudor: JMJD2A Tudor domain (human) inhibition; O75164; AlphaScreen JMJD2A-Tudor / H3K4me3 peptide binding; Potency, µM (titrated, usually from 114 µM), for inactives: top-dose activity change, negative = inhibition, hits mostly inhibitors; hit rate 4.4% among 390,000; AID 504339; note: % is set by controls: 0 for no effect and ±100 for the full control effect; nearly all actives have a fitted effect of over 50% in size
L3MBTL1 block: blocks human L3MBTL1; Q9Y468; hit rate 0.66% among 230,000; Potency, µM (top dose mostly 57.1 µM), for inactives: at the highest dose activity, negative = inhibition, usual class: inhibitors; AlphaScreen L3MBTL1–H3K9me1 peptide binding; AID 485360; note: % is set by controls: 0 for no effect and ±100 for the full control effect; nearly all actives have a fitted effect of over 60% in size
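Read-out is AlphaScreen signal from streptavidin donor and nickel chelate acceptor beads (10 ug/mL final each) bridging L3MBTL1 (50 nM) and biotinylated K9-monomethylated H3(1-15) peptide (75 nM), after 30 min compound exposure at room temperature.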
Sfp inh: blocks B. subtilis Sfp PPTase activity; hit rate 3.5% among 310,000; Q9F4F7; Potency, µM, inactives show largest response in the series, negative = inhibition, most hits filed as inhibitors; Biochemical Sfp PPTase activity, qHTS;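 note: the enzyme is Sfp with the accession as filed and its product quenches rhodamine fluorescence; 0% = enzyme reaction without inhibitor and -100% = no enzyme wells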
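Buffer: 50 mM Hepes-Na pH 7.6, 10 mM MgCl2, 0.01% Nonidet P-40, 0.01% BSA. Enzyme 15 nM, pre-exposed to compound 15 min; substrates then added and fluorescence change tracked over 30 min.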
BAZ2B inh: BAZ2B (human) inhibition. AlphaScreen BAZ2B-H3K14Ac peptide displacement. Potency, µM (doses to about 114 µM), without a hit: at the top dose activity change, negative = inhibition, most hits filed as inhibitors. hit rate 4.4% among 360,000; note: % is set by controls: 0 for no effect and ±100 for the full control effect; nearly all actives have a fitted effect of over 60% in size
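AlphaScreen displacement: compounds (up to 110uM) incubated 30 min at room temperature with a preformed 50 nM BAZ2B/50 nM biotinylated H3K14Ac peptide complex in PBS pH 7.4 with Tween-20. Donor and acceptor beads at 10 ug/mL final added, 20 min light-protected before reading.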
HP1b binding inh: HP1-beta chromodomain-methylated histone interaction inhibition | Potency, µM (series often up to 114 µM), without a hit: at the top dose activity change, negative = inhibition, hits mostly inhibitors | AlphaScreen HP1-beta / biotin-H3K9me3 peptide binding | AID 540317 | hit rate 0.56% among 390,000 | P83916; note: nearly all actives have a fitted effect of over 70% in size
Target sequence (P83916 whole entry, looked up): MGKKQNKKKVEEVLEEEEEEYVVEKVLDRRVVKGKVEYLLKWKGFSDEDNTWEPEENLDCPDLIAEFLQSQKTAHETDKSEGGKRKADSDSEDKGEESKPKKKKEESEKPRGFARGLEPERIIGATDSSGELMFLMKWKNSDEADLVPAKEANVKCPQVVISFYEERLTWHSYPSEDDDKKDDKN
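HP1-beta protein (50 nM final) preincubated 30 min at room temperature with biotinylated H3(1-18)K9me3 peptide (50 nM) in PBS pH 7.4, 0.01% Tween-20, then compound added for 30 min. AlphaScreen streptavidin donor/nickel chelate acceptor beads (10 ug/mL final), 30 min dark, luminescence read.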
* hit, by the source's call; ? = inconclusive; . = not tested or not shown; [ ] = dose if it differs, or a comment. Most compounds without a hit are left out; they make up all but 12% or so of the library. Calls come from the whole dose curve; as a rule, active = well fitted curve in the direction sought with a large enough effect; inconclusive = small, poorly fitted or top-dose-only effect, or another doubt; inactive = no such curve, though single readings can be large; an effect the other way counts as inactive or inconclusive. Potency is the fitted concentration of half-maximal effect.

SMILES	G9a inh	JMJD2A Tudor	L3MBTL1 block	Sfp inh	BAZ2B inh	HP1b binding inh
COc1ccc(/C=C/C2=CC(C)(C)NC(=S)N2)cc1OC	44.7µM*	-35.5%	.	13.3%	.	15.7%
CC(C)n1cc(/C=N/Nc2ccc(Cl)c(C(=O)O)c2)c2ccccc21	10µM*	.	-7.1%	-8.5%	44.7µM*	.
CCN(CCn1cccn1)C(=O)CC1C(=O)NCCN1Cc1ccc(F)c(F)c1 (centres undefined)	?	8.0%	4.7%	8.6%	-5.8%	37.2%
Cc1ccc(C(=O)Nc2nc(-c3cccnc3)cs2)o1	?	-27.1%	-4.0%	-14.3%	?	-23.2%
CSc1nc(N2CCCC2)c2c(c1C#N)CC(C)(C)OC2	-16.5%	3.4%	-16.8%	2.7%	3.9%	39.7%
CC1C(c2ccc3c(c2)OCO3)c2cc3c(cc2OC1N1CCOCC1)OCO3 (centres undefined)	.	17.8µM*	.	.	.	?
CCN(CCCNC(=O)c1c(C)cc(=O)oc1C)c1cccc(C)c1	12.6µM*	?	-13.7%	-22.1%	?	2.7%
CCOC(=O)c1ccc2nc3c(cc2c1)CCS3	10.4%	0.7%	13.6%	6.1%	-5.5%	66.8%
COc1ccc(-c2ccc(CCC(=O)O)o2)cc1	28.2µM*	79.4µM*	-8.7%	14.1µM*	-30.3%	-24.5%
Cc1cccc(-n2c(CNC(=O)c3ccc(S(=O)(=O)N4CCCC4)cc3)n[nH]c2=S)c1	0.708µM*	10µM*	.	-16.6%	-3.6%	14.1%
COC(=O)c1ccc(C2CC(=O)Nc3c2c(C)nn3-c2nc(C)cc(C)n2)cc1 (centres undefined)	-0.7%[59 µM]	-12.3%	.	.	-12.2%	36.5%
O=Cc1ccc(-c2cccs2)s1	.	5.6%	.	.	.	53.8%
COC(=O)Nc1ccc(S(=O)(=O)N2CCCCCC2)cc1	-13.7%[59 µM]	-11.5%	-7.2%	9.0%	-1.8%	20.1%
CC(=O)Nc1nc(-c2ccc3c(c2)CC(C)N3C(=O)C2CC2)c(C)s1 (centres undefined)	25.1µM*	-31.5%	.	50.1µM*	?	?
COc1ccc(C2C=C(c3ccc(Cl)cc3)Nc3nc(NC(C)=O)nn32)cc1 (centres undefined)	?	.	-8.9%	?	31.6µM*	.
Oc1ccc(N=Cc2ccc(-c3cccs3)s2)cc1	?	35.5µM*	?	31.6µM*	?	?
CCN(CC)S(=O)(=O)c1ccc2oc(C(=O)NCc3ccc(C)cc3)c(C)c2c1	?	-12.8%	.	25.1µM*	4.9%	10.1%
COCCCNC(=S)NNC(=S)Nc1ccc(F)cc1F	2.51µM*	1.58µM*	.	79.4µM*	?	-13.2%
Nc1c(Cl)ncnc1Nc1ccc(C(=O)O)cc1	.	12.6µM*	.	.	.	28.5%
Cc1cc(Cl)c2oc(C(=O)N3CCCCC3CCN3CCCC3=O)c(C)c2c1 (centres undefined)	.	-15.4%	.	0.3%	50.1µM*	17.6%
COc1ccc(N2CCN(C(c3ccccc3OC)c3nnnn3Cc3ccco3)CC2)cc1 (centres undefined)	?	50.1µM*	.	7.8%	39.8µM*	-46.7%
CCN(CC)CCNC(=O)c1c(O)c2cccc3c2n(c1=O)CCC3	56.2µM*	-19.7%	-0.6%	-8.2%	-12.6%	10.0%
CC1=Nn2c(nnc2-c2ccccc2Cl)SC1	22.4µM*	-27.0%	-1.3%	-14.6%	0.6%	49.6%
Cc1cccc(Cn2c(C)c(C)c3cc(C(=O)NCCN4CCOCC4)ccc32)c1	39.8µM*	50.1µM*	.	-2.1%	56.2µM*	-5.4%

Bioassay records as filed in PubChem BioAssay.
